Source: PubChem (The Scripps Research Institute Molecular Screening Center)
PLC-gamma1 inh – PLC-gamma1 enzyme inhibitors, primary screen, biochemical, fluorescence, purified enzyme; inhibition, % at 12.2 µM; fluorogenic substrate; AID 720700, 2013; 370,000 tested, 0.84% active; 1-phosphatidylinositol 4,5-bisphosphate phosphodiesterase gamma-1 (Homo sapiens), P19174
ADAM10 inh – human ADAM10 inhibitors, primary screen, biochemical, QFRET, HTS | Disintegrin and metalloproteinase domain-containing protein 10 (Homo sapiens), O14672 | recombinant ADAM10, EDANS/DABCYL FRET peptide cleavage, 3 h | 370,000 tested, 0.62% active | AID 720582, 2013 | inhibition, % at 7 µM;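 active means inhibition above a per-campaign cutoff equal to the mean of compounds falling between control-based bounds plus 3 SD, cut at about 20% in these data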;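 further: 0% = DMSO wells while the 100% control is not disclosed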
PLCb3 inh – human PLC-beta3 inhibitors, primary screen, biochemical, fluorescence; 370,000 tested, 0.18% active; 1-phosphatidylinositol 4,5-bisphosphate phosphodiesterase beta-3 (Homo sapiens), Q01970; inhibition, % at 12.2 µM; Purified PLC-beta3, fluorogenic substrate; in the data active means inhibition above about 11%;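 further: 0% = median of compound wells on plate and 100% = full blocker control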
Target sequence (Q01970 whole entry, looked up): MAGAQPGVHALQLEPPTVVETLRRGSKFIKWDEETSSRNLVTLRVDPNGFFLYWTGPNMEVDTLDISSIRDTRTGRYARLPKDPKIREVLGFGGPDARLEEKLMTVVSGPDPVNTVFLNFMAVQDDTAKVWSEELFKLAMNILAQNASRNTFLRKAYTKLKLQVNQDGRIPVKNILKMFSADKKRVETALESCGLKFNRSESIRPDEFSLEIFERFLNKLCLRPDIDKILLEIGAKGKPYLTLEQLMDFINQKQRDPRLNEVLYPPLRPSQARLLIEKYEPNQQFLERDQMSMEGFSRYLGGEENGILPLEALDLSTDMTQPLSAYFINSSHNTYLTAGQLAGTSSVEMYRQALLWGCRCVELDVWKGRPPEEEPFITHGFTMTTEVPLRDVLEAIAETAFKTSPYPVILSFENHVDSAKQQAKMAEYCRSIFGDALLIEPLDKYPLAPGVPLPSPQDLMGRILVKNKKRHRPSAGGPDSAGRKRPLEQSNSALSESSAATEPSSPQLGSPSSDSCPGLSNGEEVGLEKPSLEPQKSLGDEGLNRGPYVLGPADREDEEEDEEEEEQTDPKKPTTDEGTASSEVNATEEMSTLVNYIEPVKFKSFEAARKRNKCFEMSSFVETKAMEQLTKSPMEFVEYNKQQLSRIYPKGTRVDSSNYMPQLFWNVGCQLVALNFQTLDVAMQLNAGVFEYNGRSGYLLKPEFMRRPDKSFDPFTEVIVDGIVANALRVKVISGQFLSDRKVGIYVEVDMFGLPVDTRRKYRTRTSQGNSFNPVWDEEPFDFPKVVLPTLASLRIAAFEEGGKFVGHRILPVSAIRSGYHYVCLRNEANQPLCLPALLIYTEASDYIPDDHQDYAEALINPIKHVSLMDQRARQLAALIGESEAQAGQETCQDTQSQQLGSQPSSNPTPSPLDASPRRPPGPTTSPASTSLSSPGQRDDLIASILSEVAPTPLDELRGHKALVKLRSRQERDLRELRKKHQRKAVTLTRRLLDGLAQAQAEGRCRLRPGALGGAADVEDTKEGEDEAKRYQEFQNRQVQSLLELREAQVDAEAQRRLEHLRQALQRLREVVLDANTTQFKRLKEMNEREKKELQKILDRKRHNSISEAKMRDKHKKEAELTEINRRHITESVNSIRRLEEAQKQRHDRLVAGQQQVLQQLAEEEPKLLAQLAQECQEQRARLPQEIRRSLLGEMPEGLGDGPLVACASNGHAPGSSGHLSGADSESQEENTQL
proKLK7 act – proKLK7 zymogen activators, primary screen, biochemical, fluorescence intensity; activation, % at 7 µM; Kallikrein-7 (Homo sapiens), P49862; 370,000 tested, 0.9% active; purified proKLK7, EDANS-DABCYL substrate fluorescence; 100% is mature enzyme control, 0% vehicle;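 active means activation above the mean of all tested compounds plus 3 SD, computed per campaign excluding outliers beyond control limits, cut at about 13% in these data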
ADAM17 inh – ADAM17 inhibitors, primary screen, biochemical, QFRET | recombinant ADAM17, EDANS/DABCYL FRET peptide cleavage | inhibition, % at 6.95 µM | 370,000 tested, 0.83% active | Disintegrin and metalloproteinase domain-containing protein 17 (Homo sapiens), P78536;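 active means inhibition above the mean of compounds lying between control limits plus 3 SD, set per campaign, cut at about 8.5% in these data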;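 further: 0% = DMSO-only wells as the low control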
PLCgamma1 ctr – PLC-gamma1 enzyme inhibitors, counter-screen for PLC-beta3 inhibitor project, biochemical, fluorescence. shares compounds with PLC-gamma1 inh. purified PLC-gamma1, fluorogenic substrate. inhibition, % at 12.3 µM. 3,300 tested, 3.1% active. AID 743258, 2014
PLCb3 confirm – PLC-beta3 inhibitor confirmation, biochemical, fluorescence, purified enzyme; shares compounds with PLC-gamma1 inh; fluorogenic substrate fluorescence; inhibition, % at 12.3 µM; 3,300 tested, 1% active; in the data active means inhibition above about 11%
Active calls of the source: *; i = inactive; · = no result given. The list is not random: actives were taken first. Their share in the collection is about 2.9%. Unless noted, no stated cut-off is given here; in the data, active means inhibition above about 9.5%; inactive means the rest.

SMILES	PLC-gamma1 inh	ADAM10 inh	PLCb3 inh	proKLK7 act	ADAM17 inh	PLCgamma1 ctr	PLCb3 confirm
Cc1cc(C)cc(-c2c(C(=O)c3ccccc3)[nH]c(N)c2C(=O)NCCc2c[nH]c3ccccc23)c1	-3.7	4.3	-11.5	·	4.0	·	·
O=C(CNC(=O)c1ccc(Cl)cc1Cl)OCCOc1ccccc1F	-0.2	-2.8	-6.2	0.3	-0.4	·	·
O=C(Cc1ccc(NC(=O)C2CCCN(C(=O)C3CCCCC3)C2)cc1)Nc1ccc(C(=O)N2CCOCC2)cc1 (stereo not drawn)	10.3*	1.2	9.2	1.0	3.5	-4.8	-0.4
Cc1ccccc1C1NC(=O)c2ccccc2O1 (stereo not drawn)	-2.2	-20.0	-1.6	-1.5	-5.3	·	·
COC(=O)C1CN(CC(C)C)CCS(=O)(=O)N1Cc1cccc(Cl)c1 (stereo not drawn)	0.9	1.7	4.6	0.1	-0.8	·	·
COc1ccc(CCNC(=O)c2cccc(Br)c2)cc1OC	10.8*	4.7	1.7	0.0	3.4	-3.5	-0.2
CCn1c(SCC(=O)Nc2ccc(C(C)=O)cc2)nc2nc3c(cc2c1=O)CCCC3	9.7*	2.3	-0.9	-0.4	-0.3	7.3	5.0
Cc1cccc(C(=O)N/N=C/c2ccc(OC3CSC3)cc2)c1	-0.2	0.6	-1.8	0.6	-2.1	·	·
O=S(=O)(Nc1ccc(S(=O)(=O)Nc2ccccc2)cc1)c1ccccc1	-0.1	6.9	4.8	0.5	1.5	·	·
Nc1nnnn1/N=C/C=C/c1ccccc1	0.5	3.9	-1.3	0.5	-3.5	·	·
Cc1ccc(C)c(NC2=NS(=O)(=O)c3ccccc32)c1	10.6*	-4.2	-0.9	0.0	0.3	-9.0	0.6
COCCNCCCOc1ccc(Br)cc1Cl	11.0*	-15.2	-3.6	0.1	-1.2	9.5*	3.3
CC(=O)N(C)c1ccc(N=Nc2c(C)[nH]n(-c3ccccc3)c2=O)cc1	3.8	2.8	-2.3	0.6	-0.7	·	·
Cc1ccc(C)c(SCC(=O)NCc2ccco2)c1	0.1	-7.4	12.3*	-0.7	0.9	-8.4	-5.8
COc1cc(/C=C/C(=O)OCC(=O)N(C)Cc2ccccc2)ccc1O	-31.3	-59.1	-49.6	0.2	-16.2	·	·
CC(Sc1nnc(-c2ccco2)n1N)C(=O)NC1CCCCC1C (stereo not drawn)	0.4	-3.9	-4.5	-0.1	-2.2	·	·
COc1ccccc1NC(=O)COc1ccc(/C=N/NC(=O)CSCc2ccc(Cl)cc2)cc1	9.5*	-2.4	10.1	0.5	5.0	3.1	4.5
CC1(C)C=C2C(N(Cc3ccc4c(c3)OCO4)C(=N)N2C(=O)OCc2ccccc2)n2c(=O)n(-c3ccccc3)c(=O)n21 (stereo not drawn)	-11.9	-7.2	-14.9	·	-4.2	·	·
COc1ccc(CN(CC(O)COCc2ccccc2)S(=O)(=O)c2ccccc2Br)cc1OC (stereo not drawn)	1.2	6.8	1.5	0.6	5.6	·	·
Cc1cc(C)c(OCCCCN(C)Cc2ccccc2)c(C)c1	13.4*	6.8	0.6	0.3	0.9	-3.1	1.1
Fc1cccc(Cc2c(-c3ccccc3)nc3c(Cl)cc(C(F)(F)F)cn23)c1	-2.4	-7.8	1.6	0.1	-1.0	·	·
COc1ccc(S(=O)(=O)N2CCc3ccccc3C2)cc1OC	13.1*	20.6*	4.6	-0.7	3.8	-4.4	-3.5
CCN(CC(=O)Nc1cc(Cl)ccc1C)C(=O)C1CC1	14.0*	4.9	0.7	0.0	-0.2	-7.7	-3.8
O=C(Cn1cnc2sc(-c3ccccc3)cc2c1=O)NCc1ccccc1	9.5*	6.7	3.8	-0.8	6.1	-37.0	-84.1
CN1CCN(CCC(=O)N/N=C/c2ccccn2)CC1	10.1*	-0.1	3.3	0.0	-3.7	4.3	-4.6
SMILES	PLC-gamma1 inh	ADAM10 inh	PLCb3 inh	proKLK7 act	ADAM17 inh	PLCgamma1 ctr	PLCb3 confirm
C/C(=C1\SC(N2CCOCC2)=NC1=O)c1ccc(C)cc1	10.4*	0.7	5.8	0.3	5.0	-2.7	4.8
COc1ccc(CCNC(=O)CSc2ncn[nH]2)cc1	10.4*	0.8	0.5	0.5	1.5	-5.8	-12.0
Clc1ccc(-c2csc(Nc3cccnc3)n2)cc1	10.2*	9.9	7.2	0.2	3.6	0.3	-0.1
O=C(CN1CCCC1)NCC12CC3CC(CC(C3)C1)C2	10.5*	-0.1	8.2	0.8	5.7	-1.3	1.5
Cc1ccc(SCCNC(=O)C(C)C)cc1	9.7*	6.8	4.5	0.6	-0.8	-11.6	-2.4
CN1CCCC1CCSc1ncccc1-c1nc2ccccc2[nH]1 (stereo not drawn)	-17.6	-89.8	-26.7	0.9	-26.8	·	·
O=C(OC12CCCN(C1)/C(=C/c1ccc(Cl)cc1)C2)C1CCCCC1 (stereo not drawn)	1.8	-13.8	-1.1	-0.4	-3.1	·	·
CCn1c2ccccc2c2cc(NC(C)=O)ccc21	0.7	-7.5	3.3	1.1	-3.0	·	·
CCCC(C)C(=O)Nc1cccc(NC(C)=O)c1 (stereo not drawn)	12.3*	4.3	7.5	-0.3	4.2	-6.1	-3.5
O=S(=O)(Nc1nc(-c2ccccc2)cs1)c1cccc(C(F)(F)F)c1	-5.2	15.3	-10.7	0.1	0.8	·	·
Cn1c(=O)oc2ccccc2c1=O	3.5	-13.0	3.2	2.4	-1.6	·	·
Cc1cc(C)c(S(=O)(=O)N2CCCCC2)c(C)c1N(C)S(=O)(=O)c1ccccc1	10.6*	5.3	1.7	0.3	5.4	-3.0	3.0
CC(=O)Nc1ccc(/C=N/NC(=S)NC(C)C)cc1	11.9*	1.1	3.0	-0.7	-0.8	-6.1	1.4
COc1ccc(OC)c(/C=N\NC(=O)c2ccc(-c3ccccc3)cc2)c1	-59.7	-38.1	-85.1	-1.5	-12.0	·	·
COc1ccc(Cn2nnnc2C(C(C)C)N2CCN(c3ccccc3OC)CC2)cc1 (stereo not drawn)	11.5*	8.2	6.3	0.3	6.2	1.0	3.5
Cc1ccc(S(=O)(=O)N2CCCCC2)cc1NC(=O)COC(=O)C1CC1	5.1	-21.5	-6.7	0.3	-2.3	·	·
COc1cccc(CNC(=O)[C@H]2CCCN2C(=O)[C@H]2CCCN2C(=O)c2ccc(F)cc2F)c1	0.4	-0.3	2.9	-0.2	-3.0	·	·
CCOc1ccccc1OCCCC(=O)N1CCN(S(=O)(=O)c2ccc(Cl)cc2)CC1	0.1	-7.3	0.3	0.2	-3.1	·	·
